Test results taken from the supplement of paper PMC11732987, “Enantioselective OTUD7B fragment discovery through chemoproteomics screening and high-throughput optimisation” (Communications Chemistry, 2025).

Assays:
Test in all cases: log2 ratio of Biotin-Ahx-Ub-VS probe labelling (fragment/DMSO); higher = less target engagement (more negative = stronger competition), active = hit call of the paper (q ≤ 0.05, log2 ratio ≤ -1)
Conditions in all cases: compound concentration: 200 uM; treatment time: 3 h
[1] = molecular target: USP34 (UniProt Q70CQ2)
Sequence of USP34 (Q70CQ2 whole entry, the tested form may be a part): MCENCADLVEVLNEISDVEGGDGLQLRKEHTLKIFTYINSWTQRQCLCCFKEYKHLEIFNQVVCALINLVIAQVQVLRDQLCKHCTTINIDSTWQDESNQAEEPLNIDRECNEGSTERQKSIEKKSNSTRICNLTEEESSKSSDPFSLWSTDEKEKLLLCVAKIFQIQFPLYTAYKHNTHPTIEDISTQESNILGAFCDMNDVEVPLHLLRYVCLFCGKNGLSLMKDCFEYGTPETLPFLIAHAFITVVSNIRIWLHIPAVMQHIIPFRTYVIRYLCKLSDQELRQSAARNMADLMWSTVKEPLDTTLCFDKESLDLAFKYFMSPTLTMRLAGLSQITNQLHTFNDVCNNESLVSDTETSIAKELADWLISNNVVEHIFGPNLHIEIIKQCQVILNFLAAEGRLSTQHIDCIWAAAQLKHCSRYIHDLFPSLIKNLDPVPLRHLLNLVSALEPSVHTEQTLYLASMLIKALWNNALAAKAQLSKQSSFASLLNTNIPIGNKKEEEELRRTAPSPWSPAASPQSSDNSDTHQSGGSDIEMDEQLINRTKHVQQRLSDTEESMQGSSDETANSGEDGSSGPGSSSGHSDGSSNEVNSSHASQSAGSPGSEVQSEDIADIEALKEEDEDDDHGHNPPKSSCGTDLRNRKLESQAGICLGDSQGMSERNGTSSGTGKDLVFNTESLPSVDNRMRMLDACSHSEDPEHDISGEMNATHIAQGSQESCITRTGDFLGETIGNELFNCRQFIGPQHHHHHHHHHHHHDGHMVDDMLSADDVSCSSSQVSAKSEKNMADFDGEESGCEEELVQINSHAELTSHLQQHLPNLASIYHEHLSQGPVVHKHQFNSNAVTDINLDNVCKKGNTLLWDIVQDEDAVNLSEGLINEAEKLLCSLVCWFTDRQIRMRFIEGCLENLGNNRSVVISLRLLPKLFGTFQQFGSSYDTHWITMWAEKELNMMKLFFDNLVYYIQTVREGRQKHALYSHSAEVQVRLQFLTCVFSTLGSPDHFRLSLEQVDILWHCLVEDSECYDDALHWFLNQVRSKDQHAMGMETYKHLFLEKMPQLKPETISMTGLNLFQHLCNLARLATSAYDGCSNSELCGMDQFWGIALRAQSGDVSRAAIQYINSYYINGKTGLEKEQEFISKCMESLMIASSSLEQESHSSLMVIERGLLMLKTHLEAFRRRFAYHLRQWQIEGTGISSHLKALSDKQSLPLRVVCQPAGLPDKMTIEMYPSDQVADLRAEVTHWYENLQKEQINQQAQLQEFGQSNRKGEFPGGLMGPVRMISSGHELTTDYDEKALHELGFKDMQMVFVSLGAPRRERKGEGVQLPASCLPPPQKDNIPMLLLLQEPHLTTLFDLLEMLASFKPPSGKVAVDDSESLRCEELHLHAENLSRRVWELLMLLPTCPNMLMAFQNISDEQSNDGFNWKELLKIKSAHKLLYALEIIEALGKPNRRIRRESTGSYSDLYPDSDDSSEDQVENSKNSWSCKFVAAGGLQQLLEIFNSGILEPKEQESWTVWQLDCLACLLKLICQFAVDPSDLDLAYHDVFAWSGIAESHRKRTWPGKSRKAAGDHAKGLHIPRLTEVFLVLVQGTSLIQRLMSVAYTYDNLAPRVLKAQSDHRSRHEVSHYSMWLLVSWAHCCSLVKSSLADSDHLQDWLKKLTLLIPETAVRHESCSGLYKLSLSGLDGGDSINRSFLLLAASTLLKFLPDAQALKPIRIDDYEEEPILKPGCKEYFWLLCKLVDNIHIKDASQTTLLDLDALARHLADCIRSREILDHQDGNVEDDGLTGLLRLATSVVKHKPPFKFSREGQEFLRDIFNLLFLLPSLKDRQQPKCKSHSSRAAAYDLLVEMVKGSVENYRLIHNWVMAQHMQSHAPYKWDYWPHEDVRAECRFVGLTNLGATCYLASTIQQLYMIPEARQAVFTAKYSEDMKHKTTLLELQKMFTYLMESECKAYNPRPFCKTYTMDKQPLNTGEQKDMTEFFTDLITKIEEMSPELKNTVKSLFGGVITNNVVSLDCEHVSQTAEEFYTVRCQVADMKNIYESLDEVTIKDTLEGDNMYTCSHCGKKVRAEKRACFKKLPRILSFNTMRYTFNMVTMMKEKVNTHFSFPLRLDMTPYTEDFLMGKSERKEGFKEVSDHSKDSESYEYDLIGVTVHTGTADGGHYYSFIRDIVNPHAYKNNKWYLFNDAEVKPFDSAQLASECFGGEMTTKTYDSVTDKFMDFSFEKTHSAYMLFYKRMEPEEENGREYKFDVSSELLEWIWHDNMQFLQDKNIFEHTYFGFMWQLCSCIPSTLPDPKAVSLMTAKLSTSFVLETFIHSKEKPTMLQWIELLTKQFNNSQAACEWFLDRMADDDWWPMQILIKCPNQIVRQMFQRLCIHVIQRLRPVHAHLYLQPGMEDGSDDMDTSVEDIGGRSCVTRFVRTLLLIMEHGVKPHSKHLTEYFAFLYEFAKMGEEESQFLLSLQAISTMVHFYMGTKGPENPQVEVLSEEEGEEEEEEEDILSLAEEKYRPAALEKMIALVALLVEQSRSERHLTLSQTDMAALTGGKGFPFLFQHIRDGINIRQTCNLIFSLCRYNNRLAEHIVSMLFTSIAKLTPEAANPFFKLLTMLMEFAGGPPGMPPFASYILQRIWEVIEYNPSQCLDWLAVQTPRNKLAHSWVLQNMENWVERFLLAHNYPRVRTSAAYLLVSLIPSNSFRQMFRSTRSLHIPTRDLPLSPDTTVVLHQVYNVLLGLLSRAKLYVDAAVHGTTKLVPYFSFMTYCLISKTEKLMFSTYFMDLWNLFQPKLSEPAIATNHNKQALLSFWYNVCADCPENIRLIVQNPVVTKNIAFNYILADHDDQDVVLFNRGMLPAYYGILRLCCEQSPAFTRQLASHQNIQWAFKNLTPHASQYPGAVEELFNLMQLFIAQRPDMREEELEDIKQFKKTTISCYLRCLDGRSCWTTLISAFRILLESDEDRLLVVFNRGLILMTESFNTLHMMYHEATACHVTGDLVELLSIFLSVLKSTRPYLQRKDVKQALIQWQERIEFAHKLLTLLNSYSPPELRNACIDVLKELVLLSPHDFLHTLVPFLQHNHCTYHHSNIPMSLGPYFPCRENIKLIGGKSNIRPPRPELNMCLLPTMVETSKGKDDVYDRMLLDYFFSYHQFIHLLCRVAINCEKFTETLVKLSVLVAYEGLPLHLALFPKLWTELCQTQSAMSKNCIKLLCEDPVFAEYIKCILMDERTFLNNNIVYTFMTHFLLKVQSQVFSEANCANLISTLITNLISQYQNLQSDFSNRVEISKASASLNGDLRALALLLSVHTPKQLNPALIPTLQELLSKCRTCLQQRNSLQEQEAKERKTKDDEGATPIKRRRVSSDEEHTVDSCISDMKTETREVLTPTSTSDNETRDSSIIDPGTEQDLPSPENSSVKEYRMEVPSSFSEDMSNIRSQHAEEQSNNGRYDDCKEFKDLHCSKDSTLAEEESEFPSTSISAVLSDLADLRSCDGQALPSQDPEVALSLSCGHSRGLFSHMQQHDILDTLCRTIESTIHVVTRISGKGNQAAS
Procedure, shortened: (§1)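 HEK293T lysate in Tris/CHAPS/IGEPAL buffer with protease inhibitors (495 µg per sample) was given fragment at 200 µM or vehicle for 3 h, in triplicate. It then received Biotin-Ahx-Ub-VS at 0.5 µM final for 1 h. Labelled DUBs were NeutrAvidin-enriched, digested with LysC and trypsin, and run by diaPASEF LC-MS/MS. Values are average log2 fragment/vehicle ratios by unpaired t-test on global-median-normalised Spectronaut quantities of proteins with ≥2 unique peptides.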

[2] = molecular target: T1, USP36 (UniProt Q9P275)
T1 sequence (whole entry): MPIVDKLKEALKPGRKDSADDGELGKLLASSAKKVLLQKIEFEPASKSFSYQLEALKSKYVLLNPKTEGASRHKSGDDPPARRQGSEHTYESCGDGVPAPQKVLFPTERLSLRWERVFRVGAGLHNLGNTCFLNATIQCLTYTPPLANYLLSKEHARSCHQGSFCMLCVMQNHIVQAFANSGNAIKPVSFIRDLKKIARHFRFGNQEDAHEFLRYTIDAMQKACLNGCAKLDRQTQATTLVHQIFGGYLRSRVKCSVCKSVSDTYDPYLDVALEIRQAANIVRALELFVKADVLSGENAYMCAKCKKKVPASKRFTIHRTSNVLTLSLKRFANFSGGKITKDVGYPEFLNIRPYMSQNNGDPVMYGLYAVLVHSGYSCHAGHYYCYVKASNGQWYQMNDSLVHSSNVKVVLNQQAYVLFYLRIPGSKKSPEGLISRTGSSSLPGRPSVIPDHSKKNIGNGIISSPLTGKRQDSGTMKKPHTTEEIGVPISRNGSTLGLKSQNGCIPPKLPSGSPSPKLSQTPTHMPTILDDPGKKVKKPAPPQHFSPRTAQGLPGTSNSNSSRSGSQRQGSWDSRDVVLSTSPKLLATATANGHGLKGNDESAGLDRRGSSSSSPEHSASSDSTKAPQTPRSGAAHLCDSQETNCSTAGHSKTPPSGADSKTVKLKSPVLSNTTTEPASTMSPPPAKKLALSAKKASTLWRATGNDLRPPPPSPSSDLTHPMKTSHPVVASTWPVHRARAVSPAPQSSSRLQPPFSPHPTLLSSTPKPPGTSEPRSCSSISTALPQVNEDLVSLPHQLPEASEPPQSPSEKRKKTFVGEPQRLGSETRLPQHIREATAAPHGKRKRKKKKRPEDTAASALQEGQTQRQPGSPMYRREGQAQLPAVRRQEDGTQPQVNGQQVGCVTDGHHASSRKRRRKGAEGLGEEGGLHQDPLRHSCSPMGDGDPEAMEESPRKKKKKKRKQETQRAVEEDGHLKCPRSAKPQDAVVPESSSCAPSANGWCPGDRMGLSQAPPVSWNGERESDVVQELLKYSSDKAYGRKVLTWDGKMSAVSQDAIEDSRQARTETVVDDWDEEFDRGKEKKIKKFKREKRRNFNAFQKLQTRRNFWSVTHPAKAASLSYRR
Procedure, shortened: as §1

[3] = molecular target: T2, USP38 (UniProt Q8NB14)
T2 sequence (whole entry): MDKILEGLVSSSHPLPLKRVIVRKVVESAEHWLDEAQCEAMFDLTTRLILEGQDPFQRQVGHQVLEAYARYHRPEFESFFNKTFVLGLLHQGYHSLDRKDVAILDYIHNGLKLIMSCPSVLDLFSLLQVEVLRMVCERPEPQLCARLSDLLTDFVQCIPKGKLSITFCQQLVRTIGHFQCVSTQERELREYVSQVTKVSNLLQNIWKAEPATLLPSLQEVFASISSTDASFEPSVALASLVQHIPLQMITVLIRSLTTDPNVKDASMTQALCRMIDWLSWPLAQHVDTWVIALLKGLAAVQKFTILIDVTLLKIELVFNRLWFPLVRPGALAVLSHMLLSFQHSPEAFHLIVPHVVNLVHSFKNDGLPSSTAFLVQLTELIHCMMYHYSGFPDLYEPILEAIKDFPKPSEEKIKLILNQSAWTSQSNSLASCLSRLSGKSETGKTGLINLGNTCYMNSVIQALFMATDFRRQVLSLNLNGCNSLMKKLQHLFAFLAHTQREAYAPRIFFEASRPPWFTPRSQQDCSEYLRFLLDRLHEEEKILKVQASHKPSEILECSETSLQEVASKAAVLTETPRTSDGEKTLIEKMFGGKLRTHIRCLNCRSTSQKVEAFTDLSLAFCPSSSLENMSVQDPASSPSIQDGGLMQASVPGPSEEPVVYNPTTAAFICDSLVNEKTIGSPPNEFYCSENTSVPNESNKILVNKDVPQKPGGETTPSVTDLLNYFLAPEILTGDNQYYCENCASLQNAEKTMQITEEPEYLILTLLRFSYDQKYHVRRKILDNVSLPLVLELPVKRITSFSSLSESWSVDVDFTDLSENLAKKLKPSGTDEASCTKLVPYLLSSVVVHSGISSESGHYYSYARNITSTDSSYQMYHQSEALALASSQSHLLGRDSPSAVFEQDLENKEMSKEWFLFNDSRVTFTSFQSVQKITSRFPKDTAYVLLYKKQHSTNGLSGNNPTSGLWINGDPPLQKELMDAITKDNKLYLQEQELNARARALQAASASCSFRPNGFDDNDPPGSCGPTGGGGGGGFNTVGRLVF
Procedure, shortened: as §1

[4] = molecular target: T3, USP39 (UniProt Q53GS9)
T3 sequence (whole entry): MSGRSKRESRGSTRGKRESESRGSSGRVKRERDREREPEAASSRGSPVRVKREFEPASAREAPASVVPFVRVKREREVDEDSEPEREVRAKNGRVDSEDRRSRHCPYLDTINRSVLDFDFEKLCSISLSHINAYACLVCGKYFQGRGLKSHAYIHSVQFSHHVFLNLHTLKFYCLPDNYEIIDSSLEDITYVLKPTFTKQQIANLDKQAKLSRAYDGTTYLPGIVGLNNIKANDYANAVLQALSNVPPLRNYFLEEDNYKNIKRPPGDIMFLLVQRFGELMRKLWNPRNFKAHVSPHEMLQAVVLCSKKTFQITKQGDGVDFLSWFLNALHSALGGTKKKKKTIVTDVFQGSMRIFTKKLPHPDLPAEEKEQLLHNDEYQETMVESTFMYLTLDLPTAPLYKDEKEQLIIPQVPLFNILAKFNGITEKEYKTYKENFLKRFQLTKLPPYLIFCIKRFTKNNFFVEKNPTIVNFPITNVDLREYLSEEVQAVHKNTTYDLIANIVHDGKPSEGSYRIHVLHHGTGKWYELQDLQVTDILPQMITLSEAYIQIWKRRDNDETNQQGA
Procedure, shortened: as §1

[5] = molecular target: T4, USP4 (UniProt Q13107)
T4 sequence (whole entry): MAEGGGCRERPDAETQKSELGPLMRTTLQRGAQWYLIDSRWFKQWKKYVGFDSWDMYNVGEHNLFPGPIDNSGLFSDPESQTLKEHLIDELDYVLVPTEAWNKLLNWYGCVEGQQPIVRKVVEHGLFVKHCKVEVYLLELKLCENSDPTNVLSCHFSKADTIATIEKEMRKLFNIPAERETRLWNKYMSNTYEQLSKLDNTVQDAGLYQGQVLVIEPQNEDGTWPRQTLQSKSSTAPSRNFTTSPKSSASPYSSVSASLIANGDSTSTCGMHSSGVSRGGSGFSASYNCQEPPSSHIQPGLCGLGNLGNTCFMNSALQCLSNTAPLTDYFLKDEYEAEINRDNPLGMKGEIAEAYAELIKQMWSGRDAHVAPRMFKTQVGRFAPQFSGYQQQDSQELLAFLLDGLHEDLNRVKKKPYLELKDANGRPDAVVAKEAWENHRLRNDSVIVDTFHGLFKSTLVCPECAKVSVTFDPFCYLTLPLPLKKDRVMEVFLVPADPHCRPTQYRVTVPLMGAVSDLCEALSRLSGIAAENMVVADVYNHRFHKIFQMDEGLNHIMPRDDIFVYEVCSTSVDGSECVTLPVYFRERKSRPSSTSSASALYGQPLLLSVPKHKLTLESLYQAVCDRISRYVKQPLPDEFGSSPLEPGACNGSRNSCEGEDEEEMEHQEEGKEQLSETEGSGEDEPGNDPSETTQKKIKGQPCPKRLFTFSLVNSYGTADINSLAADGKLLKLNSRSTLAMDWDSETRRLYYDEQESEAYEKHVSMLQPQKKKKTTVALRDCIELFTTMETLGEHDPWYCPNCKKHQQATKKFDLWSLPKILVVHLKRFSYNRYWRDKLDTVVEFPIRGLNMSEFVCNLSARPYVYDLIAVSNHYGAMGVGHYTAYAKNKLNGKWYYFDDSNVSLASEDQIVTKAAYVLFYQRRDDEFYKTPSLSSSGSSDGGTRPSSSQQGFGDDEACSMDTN
Procedure, shortened: as §1

Measured: log2 ratio of Biotin-Ahx-Ub-VS probe labelling

O=C(CCl)N1CCC(OCc2ccccc2F)CC1
inactive: [1] -0.138 | [2] 0.169 | [3] 0.211 | [4] 0.264 | [5] -0.121
